From PubChem BioAssay (Tox21) come the findings set out here.

Several values for one entry are separate records, joined by “and”; a condition that tells them apart may be missing. Equal values may be shown once. Results filed as inconclusive are left out. A number with no mark means an inactive call. Activity calls are given as the source filed them. Calls follow the shape of the dose curve; as a rule, active = well fitted curve in the direction sought with a large enough effect in the repeat runs; inconclusive = weak or mixed curves; inactive = no such curve, though single readings can be large; an effect the other way counts as inactive or inconclusive.
% is scaled to controls: 0 for no effect and ±100 for the full control effect.

Chain of Nuclear receptor subfamily 1 group I member 2 (Rattus norvegicus) (Q9R1A7 whole entry, looked up): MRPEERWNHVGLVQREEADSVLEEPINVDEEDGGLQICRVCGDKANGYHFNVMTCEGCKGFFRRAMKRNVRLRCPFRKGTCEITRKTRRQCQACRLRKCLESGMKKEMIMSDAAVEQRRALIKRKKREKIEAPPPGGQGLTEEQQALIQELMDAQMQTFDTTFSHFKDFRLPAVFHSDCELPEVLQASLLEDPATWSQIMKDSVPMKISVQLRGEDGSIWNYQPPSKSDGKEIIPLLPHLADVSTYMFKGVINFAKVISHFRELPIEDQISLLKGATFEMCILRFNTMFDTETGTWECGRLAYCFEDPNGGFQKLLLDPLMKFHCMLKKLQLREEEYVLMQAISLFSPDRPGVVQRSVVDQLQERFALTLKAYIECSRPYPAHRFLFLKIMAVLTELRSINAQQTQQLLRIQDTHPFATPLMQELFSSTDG

The target in one assay is Nuclear receptor subfamily 1 group I member 2 (Rattus norvegicus) (UniProt Q9R1A7). Kind of assay: Rat pregnane X receptor (rPXR) activation by small molecules, qHTS assay (AID 1346983). Also: nearly all actives have a fitted effect of over 20% in size. The following applies: rPXR luciferase reporter cells, One-Glo luminescence, 24 h; max activation: hits give high values. The method in brief:
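Cell-based rPXR luciferase reporter assay, 2,000 cells per well, rested 5hr at 37 C before compound addition in DMSO, then 24 hr at 37 C. One-Glo reagent was added and luminescence read after 30 min at room temperature.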
(qHTS replaces the single test concentration by a dilution series.)
On to `Cc1cccc(C)c1NC(=O)CC12CCCN1CCC2`, for which the max activation is 6.3%.
Consider `CCCCCCCCCCCCCCCCCCO`, for which the max activation was -0.712%.
For `[O-][n+]1cccc(CO)c1`, the max activation is -1.15%.
For `CC(=O)NC(=O)c1ccccc1O`, the max activation was -2.9%.
Take `CC(=O)Nc1ccc(OCC(O)CNC(C)C)cc1` (stereo unspecified): the max activation was 0.433%.
On the same count and under the same terms, then `CN(C)[C@@H]1C(=O)C(C(=O)NCN2CCCC2)=C(O)[C@@]2(O)C(=O)C3=C(O)c4c(O)cccc4[C@@](C)(O)C3C[C@@H]12` (stereo partly specified), with 1.07% and -3.86%.
Regarding `COc1cc(C(=O)NCc2ccc(OCCN(C)C)cc2)cc(OC)c1OC`, the max activation was 4.67%.
Consider `CN(C)C(=O)Oc1cccc([N+](C)(C)C)c1`, for which the max activation is -2.37%.
Consider `CC(=O)N[C@H]1[C@H]([C@H](O)[C@H](O)CO)OC(C(=O)O)=C[C@@H]1N=C(N)N`, for which the max activation was -1.75%.
For `CCN[C@@H]1C[C@H](N)[C@@H](OC2OC(CN)=CCC2N)[C@H](O)[C@H]1O[C@H]1OC[C@](C)(O)[C@H](NC)[C@H]1O` (stereo partly specified), the max activation was -4.25%.
Same read-out and setting: then `C[N+]12CCC(CC1)C(OC(=O)C(O)(c1ccccc1)c1ccccc1)C2` (stereo unspecified), with -2.26%.

The target in a further assay is Nuclear receptor subfamily 1 group I member 2 (Homo sapiens) (UniProt O75469). The assay is described as follows: CYP3A4 induction through human pregnane X receptor (PXR) by small molecules, qHTS assay (AID 1346984). Also: nearly all actives have a fitted effect of over 40% in size. The note with it: DPX-2 HepG2 PXR, CYP3A4-luciferin luminescence, 24 h; series mostly up to 46.1 µM; activation: at the top concentration. Put shortly:
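HepG2-derived DPX-2 line carrying PXR plus a CYP3A4-promoter luciferase reporter; cells plated 5 hr, compound-exposed 24 hr at 37C. CYP3A4 activity probed with 3uM (final) Luciferin-IPA for 3hr, then luciferase read after One-Glo.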
`Cc1cccc(C)c1NC(=O)CC12CCCN1CCC2`: the “activation” value is -4.51%.
As to `CCCCCCCCCCCCCCCCCCO`, the “activation” value is -3.22%.
For `[O-][n+]1cccc(CO)c1`, the “activation” value was 3.35%.
As to `CC(=O)NC(=O)c1ccccc1O`, the “activation” value was 0.849%.
Still for that read-out and setting: then `CC(=O)Nc1ccc(OCC(O)CNC(C)C)cc1` (stereo unspecified), with -4.85%.
With `CN(C)[C@@H]1C(=O)C(C(=O)NCN2CCCC2)=C(O)[C@@]2(O)C(=O)C3=C(O)c4c(O)cccc4[C@@](C)(O)C3C[C@@H]12` (stereo partly specified), the Potency entry is “inactive”.
Turning to `CN(C)C(=O)Oc1cccc([N+](C)(C)C)c1`, the “activation” value was -5.98%.
In the case of `CCN[C@@H]1C[C@H](N)[C@@H](OC2OC(CN)=CCC2N)[C@H](O)[C@H]1O[C@H]1OC[C@](C)(O)[C@H](NC)[C@H]1O` (stereo partly specified), the “activation” value was -4.13%.
The same measure, in the same setting: then `C[N+]12CCC(CC1)C(OC(=O)C(O)(c1ccccc1)c1ccccc1)C2` (stereo unspecified), with 16.7% [at 20.6 µM].

The next assay shares this target. Kind of assay: Human pregnane X receptor (PXR) activation by small molecules, qHTS assay (AID 1346985). Also: nearly all actives have a fitted effect of over 40% in size. The note with it: DPX-2 HepG2 CYP3A4-luciferase, 24 h; series mostly up to 38.3 µM; activation: at the top concentration. Put shortly:
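DPX-2 cells (HepG2 co-transfected with a PXR response element and a CYP3A4-promoter luciferase construct) were seeded at 2,000 per well, rested 5 hr at 37C, then exposed to DMSO-dissolved compounds for 24 hr. Activation was read as luciferase luminescence.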
In the case of `Cc1cccc(C)c1NC(=O)CC12CCCN1CCC2`, the “activation” value is 4.01%.
In the case of `CCCCCCCCCCCCCCCCCCO`, the “activation” value was -0.116%.
Consider `[O-][n+]1cccc(CO)c1`, for which the “activation” value was -4.06%.
Consider `CC(=O)NC(=O)c1ccccc1O`, for which the “activation” value is -7.51%.
With `CC(=O)Nc1ccc(OCC(O)CNC(C)C)cc1` (stereo unspecified), the “activation” value is 6.23%.
On to `CN(C)[C@@H]1C(=O)C(C(=O)NCN2CCCC2)=C(O)[C@@]2(O)C(=O)C3=C(O)c4c(O)cccc4[C@@](C)(O)C3C[C@@H]12` (stereo partly specified), for which the Potency entry was “inactive”.
For `COc1cc(C(=O)NCc2ccc(OCCN(C)C)cc2)cc(OC)c1OC`, the “activation” value was 0.903% [at 17.1 µM].
As for `CN(C)C(=O)Oc1cccc([N+](C)(C)C)c1`, the “activation” value was 2.46%.
`CC(=O)N[C@H]1[C@H]([C@H](O)[C@H](O)CO)OC(C(=O)O)=C[C@@H]1N=C(N)N`: the “activation” value is 13.6%.
Take `CCN[C@@H]1C[C@H](N)[C@@H](OC2OC(CN)=CCC2N)[C@H](O)[C@H]1O[C@H]1OC[C@](C)(O)[C@H](NC)[C@H]1O` (stereo partly specified): the “activation” value was -2.81%.
Still for that read-out and setting: then `C[N+]12CCC(CC1)C(OC(=O)C(O)(c1ccccc1)c1ccccc1)C2` (stereo unspecified), with -8.68% [at 17.1 µM].
